# Compound activity from PubChem BioAssay.
# DT40 TDP1 no CPT = qHTS for Inhibitors of human tyrosyl-DNA phosphodiesterase 1 (TDP1): qHTS in cells in absence of CPT. DT40 Tdp1-/- hTDP1 cells, no CPT, ATP luminescence, 48 h. Potency, µM (highest dose often 46.2 µM), inactives show top-dose activity change, negative = growth inhibition, actives largely listed as inhibitors. 420,000 tested, 15% active. AID 686978, 2013; further: on the % scale 0 is the no-effect control and ±100 the full control effect; nearly all actives have a fitted effect of over 55% in size
#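 Cells were dispensed at 400 per well, compounds added by pin tool, plates incubated ≥48 hr at 37 °C, then CellTiter-Glo added for 30 min at room temperature before luminescence reading. Line: DT40 Tdp1-/- complemented with hTDP1; camptothecin omitted.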
# HepG2 viability = HepG2 cytotoxicity, counter-screen for TGF-b inhibitors; AID 588856; HepG2 CAGA-GFP viability, ATP luminescence, 18 h; 410,000 tested, 0.76% active; Potency, µM (series often up to 46.1 µM), without a hit: at the highest dose activity change, negative = cytotoxicity, most hits filed as cytotoxic
#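 HepG2 CAGA-GFP cells (1000/well, DMEM with 1% FBS) received compound, then TGF-beta at 500 pg/mL final, and were incubated 18 hours at 37 degrees C. Viability was read by CellTiter-Glo luminescence. Media-only wells were set as complete cell-killing and DMSO as no toxicity.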
# ATXN2 expr inh = reduces ATXN2 reporter expression in HEK-293 cells | HEK-293 ATXN2-luciferase reporter, luminescence, 24 h | Potency, µM (highest dose often 57 µM), for the others: at the highest dose activity change, negative = inhibition, usual class: inhibitors | 360,000 tested, 0.72% active; further: on the % scale 0 is the no-effect control and ±100 the full control effect; nearly all actives have a fitted effect of over 55% in size
#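 ATXN2-luciferase reporter cells (luciferase flanked by upstream and downstream ATXN2 gene portions) were treated 24 h at 37 °C with compounds at up to 57 uM. SteadyGlo luminescence gave expression; GF-AFC fluorescence gave viability.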
# ATXN viability = viability counter-screen for ATXN expression inhibitors; S2 cells (HEK-293 line with an ATXN2-luciferase reporter) viability, CellTiter-Fluor protease fluorescence, 24 h; Potency, µM (top dose mostly 56.7 µM), hits mostly cytotoxic; 400,000 tested, 0.49% active; AID 651635; further: nearly all actives have a fitted effect of over 40% in size
# TDP1 cell CPT = DT40-hTDP1 cell growth loss with CPT | chicken DT40 Tdp1-/-;hTDP1 cells + 20 nM CPT, ATP luminescence, 48 h | Potency, µM (top dose mostly 46.2 µM), for the others: top-dose activity change, negative = growth inhibition, usual class: inhibitors | 420,000 tested, 12% active | AID 686979; further: on the % scale 0 is the no-effect control and ±100 the full control effect; nearly all actives have a fitted effect of over 55% in size
#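 Chicken DT40 Tdp1-/- cells complemented with human TDP1, 400 cells/well, exposed to compounds plus 20 nM camptothecin for at least 48 h at 37 C; viability read as ATP content by CellTiter-Glo luminescence.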
# TGFb inhibitor = inhibitors of TGF-b signaling; AID 588855; Potency, µM (series often up to 46.1 µM), without a hit: top-dose activity, negative = inhibition, hits mostly inhibitors; 410,000 tested, 1.2% active; HepG2 CAGA-GFP TGF-b/SMAD3 reporter, GFP fluorescence, 18 h; TGF-beta stimulated, 500 pg/mL final; further: on the % scale 0 is the no-effect control and ±100 the full control effect; nearly all actives have a fitted effect of over 65% in size
#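 Using HEPG2 CAGA-GFP reporter cells at 1000 cells/well, we pinned test compounds, stimulated with recombinant TGF-beta (500 pg/mL final) and measured total well GFP after 18 h.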
# Numbers without * were called inactive; i = inactive; u = inconclusive; x = no result given; [ ] = remark or other dose. Rows were chosen to be rich in hits. Some 17% of all compounds tested hit in one or more screens of this group. The call rests on the fitted dose curve; in most records, active means well fitted curve in the direction sought with a large enough effect; inconclusive means small, poorly fitted or top-dose-only effect, or another doubt; inactive means no such curve, though single readings can be large; an effect the other way counts as inactive or inconclusive. Potency means the concentration at half of the fitted maximal effect.
SMILES,DT40 TDP1 no CPT,HepG2 viability,ATXN2 expr inh,ATXN viability,TDP1 cell CPT,TGFb inhibitor
CCOc1ccc2nc(NC(=O)c3ccccn3)sc2c1,0.651µM*,-32.2%,25.1µM*,u,0.82µM*,-8.7%
CCOC(=O)c1ccc2nc(C(F)(F)F)[nH]c(=O)c2c1,7.31µM*,14.3%,-0.7%,i,16.4µM*,0.0%
O=C(CCCOc1ccccc1)NC(=S)Nc1ccccc1,u,7.0%,-2.1%,i,u,14.2%
O=C1c2[nH]nc(-c3ccc(Br)cc3)c2C(c2cccc(O)c2)N1c1ccc(Cl)cc1 (stereo unspecified),23.1µM*,14.1µM*,u,x,u,7.08µM*
CCOC(=O)Nc1ccc2c(c1)C(=NNC(=S)NC)c1ccccc1-2,3.26µM*,-23.4%,x,u,4.61µM*,u
Cc1cccc(NC(=O)c2sc(Cl)nc2-c2ccccc2)c1,18.4µM*,-10.0%,-10.2%,i,u,-16.0%
COc1ccc(CN(C)C(=O)Cn2cnc(C(=O)Nc3ccc(C)c(C)c3)n2)cc1OC,u,-31.0%,5.9%,i,18.4µM*,0.7%
CC1SC2(NC1=O)C1CC3CC(C1)CC2C3 (stereo unspecified),-24.4%,3.8%,3.3%,i,-2.7%,10.8%
C/C=C\C=C/C(=O)Nc1cccc(C2=NOC3(C2)C[C@@H](C(N)=O)N(C(=O)/C=C/C=C\C)C3)c1 (stereo partly specified),0.3%,-10.1%,1.1%,i,u,-62.7%
CC1CCCC(C)N1C(=O)C1CCCCC1 (stereo unspecified),-20.4%,5.5%,3.7%,i,13.6%,-3.8%
CC(C)=CCCC(C)CN1CCC(N2CCC(C(=O)N3CCOCC3)CC2)CC1 (stereo unspecified),u,-18.5%,x,i,u,-7.2%
C=C(C)CN=C1NN=C(c2cc(C)n(-c3ccc(C)cc3)c2C)CS1,11.6µM*,-11.9%,18.3%,u,14.6µM*,0.0%
O=C(NC1CCCCC1)c1nc(-c2c(F)cccc2F)oc1-c1ccccc1,25.9µM*,x,x,x,23.1µM*,x
Cc1ccc(NC(=O)CSc2nc(=O)n(Cc3cccnc3)c3c2CCC3)cc1F,u,-10.0%,-16.9%,i,-24.5%,-9.2%
Cc1ccc(-c2nnc(Nc3ccc(Cl)cc3)c3ccccc23)cc1S(=O)(=O)N1CCOCC1,3.66µM*,0.8%,7.2%,i,13µM*,u
OC(c1ccccc1)(c1nc(-c2cccc(F)c2)cs1)C(F)(F)F (stereo unspecified),u,-89.1%,-31.4%,u,u,u
Cc1ccc2nc(NC(=O)CN(C)S(=O)(=O)c3cccc4nsnc34)sc2c1,2.91µM*,-6.1%,u,i,3.26µM*,-3.0%
O=C(NCc1ccco1)c1cc(-c2cccs2)on1,14.1µM*,-25.9%,22.0%,i,8.91µM*,-1.3%
Cc1ccc(NC(=O)CN(C)C(=O)Cc2ccc3c(c2)CCC3)cc1,-27.2%,6.5%,-1.4%,i,u,5.1%
CCN(CCCNC(=O)CSc1cc(=O)n(CC)c2ccccc12)c1cccc(C)c1,20.6µM*,-39.4%,-13.0%,u,20.6µM*,u
COc1cccc(CNC(=O)c2cc3c(s2)-c2c(C)cccc2OC3)c1,u,-18.7%,0.7%,i,u,u
CCOc1cc(C2NC(=S)NC(C)=C2C(=O)Nc2ccc(OC)cc2)ccc1O (stereo unspecified),5.5%,-9.0%,-3.1%,i,u,-11.7%
O=C(NCCc1csc2nc(-c3ccc(F)cc3)nn12)c1ccco1,16.4µM*,-9.0%,-12.3%,i,u,1.9%
CN(C)c1ccc(/C=C/C(=O)c2ccc(O)cc2)cc1,10.3µM*,-12.6%,42.0%,i,u,61.2%
Cn1c(=O)c2cc(NC(=O)CCc3ccc4c(c3)OCO4)ccc2n1Cc1ccc(F)cc1,u,-1.7%,u,u,16.4µM*,4.9%
SMILES,DT40 TDP1 no CPT,HepG2 viability,ATXN2 expr inh,ATXN viability,TDP1 cell CPT,TGFb inhibitor
COc1ccc(-c2cc3nc4c(c(N5CCC6(CC5)OCCO6)n3n2)CCC4)cc1,25.9µM*,-11.0%,-4.9%,i,13µM*,-16.1%
O=C(Cc1ccc(F)cc1)NCCc1csc2nc(-c3ccc(Cl)cc3)nn12,20.6µM*,-15.8%,-13.4%,u,u,u
N[C@@H](CC(=O)N1CCn2c(nnc2C(F)(F)F)C1)Cc1cc(F)c(F)cc1F,x,x,-10.8%,x,x,x
COc1cc(C(=O)NCCOc2cc(C)cc(C)c2)cc(OC)c1OC,2.91µM*,-16.6%,-1.8%,i,4.11µM*,-18.2%
C/C(=N/NC(=O)Cc1cccc2ccccc12)c1cccs1,16.4µM*,-19.7%,-12.4%,i,u,-13.3%
CC(C)(C)c1csc(NC(=O)C2COc3ccccc3O2)n1 (stereo unspecified),u,-2.0%,93.1%,i,u,-11.4%
C[C@@H](NC(=O)c1[nH]cnc1C(=O)Nc1ccccc1)c1ccccc1,u,-25.8%,u,u,u,14.1µM*
O=C(N/N=C/C=C\c1ccccc1[N+](=O)[O-])c1cc(-c2ccccc2)nc2ccccc12,14.6µM*,-22.8%,-9.8%,i,23.1µM*,-25.9%
Cc1ccc(-n2nc3c(N4CCC(C(=O)NCc5cccc(F)c5)CC4)nnc(C)c3c2C)cc1,18.4µM*,-95.4%,x,u,u,15.8µM*
CC1=CC(C)(C)N=C(Nc2nc(C)c3cc(C)cc(C)c3n2)N1,16.4µM*,-47.4%,u,u,14.6µM*,u
CCSc1nnc(NC(=O)c2csc3c2CCC(C)C3)s1 (stereo unspecified),u,1.9%,-1.9%,i,18.4µM*,3.3%
COc1ccc(-n2nc3c(c2NC(=O)c2ccc(S(=O)(=O)N4CCOCC4)cc2)CS(=O)(=O)C3)cc1,0.0%,-45.0%,-0.5%,i,10.1%,8.6%
O=C(OCCN1C(=O)c2cccc3c(N4CCOCC4)ccc(c23)C1=O)c1ccc(Cl)cc1Cl,4.11µM*,4.5%,-24.5%,x,3.66µM*,50.3%
CC1CCCCC1NC(=O)CN(C)S(=O)(=O)c1ccc2c(c1)CCC(=O)N2 (stereo unspecified),11.3%,-10.6%,11.6%,i,6.3%,7.6%
COC(=O)c1ccccc1OCC(=O)NC1CCCCC1,-13.8%,-32.0%,37.6%,i,-10.0%,-26.0%
COc1ccc(OC)c2c1cc(C(=O)N[C@@H](C)C(=O)N[C@@H](C(=O)O)c1ccccc1)n2C,27.6%,3.5%,4.9%,i,2.2%,92.2%
CCOC(=O)c1nc(N2CCN(C(=O)OCC)CC2)c2c3c(sc2n1)CCCC3,25.9µM*,-72.0%,-12.0%,i,16.4µM*,-2.9%
Cc1ccc(-c2nnc(C3CCN(S(=O)(=O)c4ccc(C)c(C)c4)CC3)o2)cc1,25.9µM*,-18.7%,x,x,u,u
CN(C=O)c1ccc(CSc2ccccc2)cc1,-25.5%,-5.3%,53.9%,i,-1.6%,18.4%
